# Screening data as filed in PubChem.
# Compounds with a hit are over-represented: about 3.5% of the library has one in this group of screens.
# GPR151 activ: activators of human GPR151, primary screen, cell-based, PathHunter beta-arrestin, luminescence. 650,000 tested, 1% active. AID 1508602, 2020. activation, % at 11.2 µM. PathHunter beta-arrestin GPR151 cells. G-protein coupled receptor 151 (Homo sapiens), Q8TDV0; in the data active means activation above about 4.9%
# TEAD-YAP block: TEAD-YAP interaction inhibition, primary screen, TEAD-YAP interaction inhibitor project, luminescence, HEK-TIYL cells; TEAD-Gal4/YAP UAS-luciferase luminescence; 640,000 tested, 1.4% active; inhibition, % at 9.12 µM; in the data active means inhibition above about 32%
# FBW7 act: FBW7 E3 ligase activators, primary screen, biochemical, AlphaScreen, human; F-box/WD repeat-containing protein 7 (Homo sapiens), Q969H0; AlphaScreen FBW7–phospho-cyclin E peptide binding, activator screen; normalized activity (activation), % at 26.1 µM; 650,000 tested, 0.13% active; AID 1259310, 2017; in the data active means normalized activity above about 1.9%;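 further: purified mutant Fbw7 with reduced substrate affinity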
# MITF primary: MITF inhibitors, primary screen, biochemical, AlphaScreen, human. AID 1259374, 2018. Microphthalmia-associated transcription factor (Homo sapiens), O75030. inhibition, % at 2.6 µM. 650,000 tested, 0.91% active. AlphaScreen MITF homodimerization, bead proximity signal; in the data active means inhibition above about 50%
# Target sequence (O75030 whole entry, looked up): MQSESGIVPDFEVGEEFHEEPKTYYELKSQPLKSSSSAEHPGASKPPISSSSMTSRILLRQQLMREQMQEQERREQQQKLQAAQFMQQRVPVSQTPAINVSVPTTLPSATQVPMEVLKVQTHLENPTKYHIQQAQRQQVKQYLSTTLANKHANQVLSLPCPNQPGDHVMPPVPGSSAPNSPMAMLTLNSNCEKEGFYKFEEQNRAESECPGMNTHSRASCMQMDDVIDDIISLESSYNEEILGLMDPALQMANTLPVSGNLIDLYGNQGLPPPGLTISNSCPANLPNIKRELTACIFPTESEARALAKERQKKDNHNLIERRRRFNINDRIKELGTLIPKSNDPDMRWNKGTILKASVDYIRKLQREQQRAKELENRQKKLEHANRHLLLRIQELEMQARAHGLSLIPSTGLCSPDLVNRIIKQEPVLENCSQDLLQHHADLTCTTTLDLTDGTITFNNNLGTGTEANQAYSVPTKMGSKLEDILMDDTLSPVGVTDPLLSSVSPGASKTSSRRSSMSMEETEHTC
# A number is an active result; 0 = inactive; ! = not active in a repeat.
SMILES,GPR151 activ,TEAD-YAP block,FBW7 act,MITF primary
CCc1ccc(Nc2nc(-c3ccccn3)cs2)cc1,0,40,0,0
CN(C)c1ccc(/C=C2\NC(=S)NC2=O)cc1[N+](=O)[O-],0,0,0,71!
CCOc1ccccc1/C=C1\N=C(c2ccc(F)cc2)OC1=O,0,0,0,0
COc1ccc(NC(=O)c2ccccn2)cc1,0,50.9,0,0
CCN(CC)CCCCCCn1c(C)cc(=O)n(C)c1=O,0,0,0,0
Cc1ccc(C2=CC(c3ccc(C)cc3)n3ncnc3N2)cc1 (configuration not stated),0,0,0,0
COc1ccc(NC(=O)Cc2ccc(OC)c(OC)c2)c(OC)c1,0,0,0,0
O=Cc1ccc(Oc2ccc(C(F)(F)F)cc2[N+](=O)[O-])cc1,0,0,0,0
O=C(CSc1ncn[nH]1)Nc1ccc(-c2nc3ccccc3s2)cc1,0,52.5,0,0
C=CCNCCC1CCC(=O)N1Cc1ccc(C)o1 (configuration not stated),0,0,0,0
Clc1nc(Cl)nc(Nc2ccccc2)n1,0,0,2.2,0
COC(F)(C(=O)Nc1cc([N+](=O)[O-])cc([N+](=O)[O-])c1C)C(F)(F)F (configuration not stated),0,0,0,0
COc1cccc(/C=N/NC(=O)c2ccccc2O)c1O,0,77,0,0
O=c1cc(-c2ccc3c(c2)OCCO3)oc2ccc([N+](=O)[O-])cc12,0,0,0,0
CC(=O)NC1CCN(C(=O)Nc2ccccc2)CC1,0,0,2.1,0
Cc1ccc(-c2ncn(-c3ccc(Nc4cc(Nc5ccccc5C(N)=O)c(C)cn4)cc3)n2)cn1,0,37.6,0,0
CN(Cc1ccccc1)Cc1cc(-c2ncccn2)ccc1O,0,0,0,0
CCOC(=O)c1ccc2c(CN(C)C)c(-c3ccc([N+](=O)[O-])cc3)c(CN(C)C)n2c1,0,0,0,0
O=C(CN1CCN(CC(=O)c2ccc3c(c2)OCO3)CC1)Nc1ccccc1F,0,0,0,0
CCC(C(=O)N1CCCC1)c1ccccc1 (configuration not stated),0,0,0,0
CCSCCOC(=O)C1=C(C)NC2=C(C(=O)CC(c3ccccc3)C2)C1c1ccccc1F (configuration not stated),0,0,0,0
CCC(=O)N1CCCc2ccc(NS(=O)(=O)c3ccc(Cl)cc3)cc21,0,0,0,0
CN1C(=O)N(C)C2(c3ccccc3)Nn3c(s/c(=C\C=C/c4ccc([N+](=O)[O-])o4)c3=O)=NC12c1ccccc1 (configuration not stated),0,0,0,0
O=C(Nc1ccc(Oc2ccccc2)cc1)c1ccc(F)c(S(=O)(=O)NCc2ccc(F)cc2)c1,0,41.8,0,0
Cc1ccc2nc(-c3ccc(SCC(N)=O)nc3)[nH]c2c1,0,53,0,0
SMILES,GPR151 activ,TEAD-YAP block,FBW7 act,MITF primary
CCC1=[N+](CC(=O)c2ccccc2)CCn2cccc21,0,0,2.5,0
CC(=O)c1sc(Nc2ccccc2)c(C#N)c1N,0,0,0,0
CCOC(=O)c1c(N)sc(C(=O)Nc2ccccc2C)c1C,0,0,0,0
CCC[C@@H]1NC(=O)[C@@H]2C[C@H](NCc3cccc(OC)c3)CN2C1=O,0,0,0,0
COc1ccc(CN(C)Cc2nc(CCc3ccccc3)no2)c2cccnc12,0,35.4,0,0
Nc1ccc(C(=O)Nc2ccc(Oc3ccccc3)cc2)cc1,0,0,0,0
COc1ccc(COC(=O)C2=C(C)NC3=C(C(=O)CC(C)(C)C3)C2c2ccc(OC)cc2)cc1 (configuration not stated),0,0,0,0
CN(c1ccccc1C(=O)Nc1ccccc1Sc1ccccc1)S(C)(=O)=O,0,0,0,0
N#C/C(=C\c1cccc([N+](=O)[O-])c1)C(=O)Nc1ccc([N+](=O)[O-])cc1C(F)(F)F,0,0,0,0
C=C(C)CN=c1scc(-c2ccco2)n1/N=C/c1cc2c(cc1[N+](=O)[O-])OCO2,0,0,0,0
OCC1CCCCN1Cc1cc(Cl)c2cccnc2c1O (configuration not stated) (tested in a mixture with another compound),0,76,0,66
Brc1cccc(OCCCCN2CCNCC2)c1,0,0,0,0
CCCCNC(=O)CSc1nc(Nc2ccc3c(c2)OCO3)c2ccccc2n1,0,0,0,0
COc1ccc(/C=N\n2nnc3ccccc32)cc1,0,84.8,0,0
CC(Nc1n[nH]c(=O)[nH]c1=O)C(=O)N/N=C/c1ccncc1 (configuration not stated),0,0,0,0
COC(=O)c1sc2nc(N)c(C#N)c(-c3ccc(Cl)cc3)c2c1N,0,0,0,0
O=C(Nc1nccs1)c1cc2c(s1)CCCC2,0,65.1,0,0
COc1cc(Nc2nccn3c(-c4ccco4)cnc23)cc(OC)c1OC,0,57,0,0
Cc1ncn(-c2ccc(Nc3ncc4cccc(-c5ccn[nH]5)c4n3)cc2)n1,0,33.2,0,0
Cc1ccc(C(=O)Nc2cc(C)c(C)cc2O)cc1,0,0,0,0
Nc1c(C(=O)Nc2ccccc2)sc2nc3c(cc12)C(=O)CCC3,0,32,0,0
Cc1c(Cl)cccc1NC(=O)C1CCCN1c1nnc(N2CCCC2=O)s1 (configuration not stated),0,0,0,0
O=C(Nc1ccc(-c2nc3ccccc3s2)cc1)C(F)(F)F,0,67,0,0
O=C(CCNC(=O)c1ccccc1)N/N=C/c1cccc([N+](=O)[O-])c1,0,0,0,0
COc1cc2oc(=O)cc(C)c2cc1C=O,0,62.0,0,0
SMILES,GPR151 activ,TEAD-YAP block,FBW7 act,MITF primary
CCOc1ccccc1CNC(=O)c1cn(-c2cccc(OC)c2)c(=O)c2ccccc12,0,0,0,0
Cc1ccc(-n2nc3c(c2NC(=O)c2ccc(Cl)c([N+](=O)[O-])c2)CS(=O)C3)c(C)c1 (configuration not stated),0,0,0,0
CCCN1CCC2(CC1)NC(=O)N(CC(=O)NCCc1ccc(OC)c(OC)c1)C2=O,0,0,2.7,0
Cc1cc(/C=N/Nc2nc3ccccc3s2)c(C)n1C1CC1,0,57,0,0
COc1ccccc1CC(=O)Nc1cnc2cnc(-c3ccc(F)c(Cl)c3)cn12,0,0,1.9,0
O=[N+]([O-])CC(c1ccccc1)c1c[nH]c2ccccc12 (configuration not stated),0,45.8,0,0
CCOC(=O)CSc1nnc(NC(=O)c2c(-c3ccccc3Cl)noc2C)s1,0,0,0,0
O=C(O)c1ccc2c(c1)[C@@H]1C=CC[C@@H]1[C@H](c1c(F)cccc1Cl)N2,0,39.9,0,0
c1ccc(-n2cnc3c(NCc4nc5ccccc5[nH]4)nc(Nc4ccncn4)nc32)cc1,0,35,0,0
CCOc1cc(C(=O)Nc2ccccc2C(N)=O)cc(OCC)c1OCC,0,36.9,0,0
